Source: PubChem BioAssay
For some assays here: Results with a measured potency or affinity are listed apart. The list shows a part of the results. The source made the active and inactive calls.

Tests used:
[1] = target: Inward rectifier potassium channel 2 (Mus musculus) (UniProt P35561); assay: mouse Kir2.1 channel blockers, retest, confirmation, cell-based, FluxOR thallium flux, duplicate (AID 2032;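 active = Primary-screen hit whose thallium flux fell at least 3 control SD below untreated wells in both duplicates, with normal baseline fluorescence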); settings: Kir2.1-expressing cells, FluxOR thallium flux fluorescence, at 10 µM; hits give low values
Sequence of Inward rectifier potassium channel 2 (Mus musculus) (P35561 whole entry, looked up): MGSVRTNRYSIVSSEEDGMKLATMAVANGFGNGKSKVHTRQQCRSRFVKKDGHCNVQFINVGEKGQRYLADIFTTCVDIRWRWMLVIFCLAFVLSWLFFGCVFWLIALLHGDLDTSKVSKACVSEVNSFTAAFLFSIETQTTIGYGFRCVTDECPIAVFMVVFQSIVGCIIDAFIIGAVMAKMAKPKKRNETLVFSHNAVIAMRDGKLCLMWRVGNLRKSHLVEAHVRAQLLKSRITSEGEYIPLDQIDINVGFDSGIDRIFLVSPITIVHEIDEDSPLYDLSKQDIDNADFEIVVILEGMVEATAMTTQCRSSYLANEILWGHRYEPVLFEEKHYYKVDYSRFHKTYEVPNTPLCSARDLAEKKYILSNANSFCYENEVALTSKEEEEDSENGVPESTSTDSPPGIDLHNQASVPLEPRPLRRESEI

[2] = nonspecific thallium flux effects in parental HEK293 cells, confirmation, counter-screen for Kir2.1 inhibitor project, cell-based, FluxOR thallium flux, duplicate, single concentration (AID 2105;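 active = dye signal at least 3 control SD above or below untreated wells in both duplicates, raw fluorescence within 3, either direction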;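 as to FluxOR signal as % of negative control (100 = no effect): percent is based on the flux ratio of peak minus minimum fluorescence over baseline F0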); settings: FluxOR thallium flux fluorescence, at 10 µM; 0% = unstimulated blank wells
[3] = nonspecific thallium flux increase in parental CHO-K1, confirmation, counter-screen for KCNQ2 potentiator project, cell-based, FluxOR thallium flux, duplicate (AID 2282;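 active = signal rise of at least 3 SD above the untreated control mean, in both duplicate wells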;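 also: counter screen of KCNQ2 potentiator hits so any rise reflects channel-independent effects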); settings: parental CHO-K1 cells, FluxOR thallium flux fluorescence; at 10 µM; hits give high values; zero = vehicle mean+3SD, 100% = vehicle-minus-blank window
[4] = target: Potassium voltage-gated channel subfamily KQT member 1 (Homo sapiens) (UniProt P51787); assay: human KCNQ1 channel potentiation off-target, confirmation, selectivity assay for KCNQ2 potentiator project, cell-based, CHO, FluxOR thallium flux (AID 2283;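 active = fluorescence ratio rise of at least 3 SD of vehicle wells above their mean, in both replicate wells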;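 also: 0% = vehicle mean plus 3 SD and 100% = vehicle minus unstimulated blank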); settings: CHO KCNQ1 stable, FluxOR thallium flux fluorescence; at 10 µM; hits give high values; beyond 3SD, as % of vehicle-control signal
Sequence of Potassium voltage-gated channel subfamily KQT member 1 (Homo sapiens) (P51787 whole entry, looked up): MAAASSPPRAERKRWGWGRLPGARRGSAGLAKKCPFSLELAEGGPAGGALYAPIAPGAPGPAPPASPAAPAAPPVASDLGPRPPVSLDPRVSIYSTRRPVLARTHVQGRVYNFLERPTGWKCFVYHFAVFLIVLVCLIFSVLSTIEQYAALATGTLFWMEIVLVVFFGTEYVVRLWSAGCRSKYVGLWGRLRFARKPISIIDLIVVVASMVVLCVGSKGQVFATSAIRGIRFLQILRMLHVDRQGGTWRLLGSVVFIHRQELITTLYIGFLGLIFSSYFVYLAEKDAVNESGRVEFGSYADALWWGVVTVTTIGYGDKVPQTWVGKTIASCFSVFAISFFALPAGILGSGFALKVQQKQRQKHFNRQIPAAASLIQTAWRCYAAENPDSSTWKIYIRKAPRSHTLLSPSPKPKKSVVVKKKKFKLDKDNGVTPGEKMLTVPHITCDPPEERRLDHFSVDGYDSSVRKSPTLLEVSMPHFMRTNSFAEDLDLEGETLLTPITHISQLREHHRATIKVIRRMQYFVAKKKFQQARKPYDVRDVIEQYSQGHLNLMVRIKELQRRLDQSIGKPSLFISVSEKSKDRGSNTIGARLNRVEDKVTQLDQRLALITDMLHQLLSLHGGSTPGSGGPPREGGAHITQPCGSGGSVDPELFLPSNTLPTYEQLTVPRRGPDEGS

[5] = target: Potassium voltage-gated channel subfamily KQT member 2 (Rattus norvegicus) (UniProt O88943); assay: rat KCNQ2 channel potentiators, confirmation, cell-based, CHO, FluxOR thallium flux, duplicate (AID 2287;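 active = fluorescence ratio rising 3 SD or more over the vehicle control mean in both replicates, plus primary screen hit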;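 also: peak minus minimum thallium fluorescence divided by baseline after K/Tl stimulus; 0% = vehicle mean plus 3 SD and 100% = vehicle minus unstimulated blank difference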); settings: CHO-KCNQ2 cells, FluxOR thallium flux fluorescence; at 10 µM; hits give high values
[6] = target: Inward rectifier potassium channel 2 (Mus musculus) (UniProt P35561); assay: PubChem AID 2345; settings: HEK293 Kir2.1, FluxOR thallium flux fluorescence; at 10 µM; hits give high values;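 also: 0% = vehicle mean plus 3 SD and 100% = vehicle minus no-stimulus blank window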
[7] = target: Voltage-gated inwardly rectifying potassium channel KCNH2 (Homo sapiens) (UniProt Q12809); assay: hERG channel inhibition, counter-screen for Kir2.1 inhibitor project, cell-based, thallium flux (AID 2236); settings: hERG-expressing cells, at 10 µM; hits give high values;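 also: host cells are CHO cells stably expressing hERG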
Sequence of Voltage-gated inwardly rectifying potassium channel KCNH2 (Homo sapiens) (Q12809 whole entry, looked up): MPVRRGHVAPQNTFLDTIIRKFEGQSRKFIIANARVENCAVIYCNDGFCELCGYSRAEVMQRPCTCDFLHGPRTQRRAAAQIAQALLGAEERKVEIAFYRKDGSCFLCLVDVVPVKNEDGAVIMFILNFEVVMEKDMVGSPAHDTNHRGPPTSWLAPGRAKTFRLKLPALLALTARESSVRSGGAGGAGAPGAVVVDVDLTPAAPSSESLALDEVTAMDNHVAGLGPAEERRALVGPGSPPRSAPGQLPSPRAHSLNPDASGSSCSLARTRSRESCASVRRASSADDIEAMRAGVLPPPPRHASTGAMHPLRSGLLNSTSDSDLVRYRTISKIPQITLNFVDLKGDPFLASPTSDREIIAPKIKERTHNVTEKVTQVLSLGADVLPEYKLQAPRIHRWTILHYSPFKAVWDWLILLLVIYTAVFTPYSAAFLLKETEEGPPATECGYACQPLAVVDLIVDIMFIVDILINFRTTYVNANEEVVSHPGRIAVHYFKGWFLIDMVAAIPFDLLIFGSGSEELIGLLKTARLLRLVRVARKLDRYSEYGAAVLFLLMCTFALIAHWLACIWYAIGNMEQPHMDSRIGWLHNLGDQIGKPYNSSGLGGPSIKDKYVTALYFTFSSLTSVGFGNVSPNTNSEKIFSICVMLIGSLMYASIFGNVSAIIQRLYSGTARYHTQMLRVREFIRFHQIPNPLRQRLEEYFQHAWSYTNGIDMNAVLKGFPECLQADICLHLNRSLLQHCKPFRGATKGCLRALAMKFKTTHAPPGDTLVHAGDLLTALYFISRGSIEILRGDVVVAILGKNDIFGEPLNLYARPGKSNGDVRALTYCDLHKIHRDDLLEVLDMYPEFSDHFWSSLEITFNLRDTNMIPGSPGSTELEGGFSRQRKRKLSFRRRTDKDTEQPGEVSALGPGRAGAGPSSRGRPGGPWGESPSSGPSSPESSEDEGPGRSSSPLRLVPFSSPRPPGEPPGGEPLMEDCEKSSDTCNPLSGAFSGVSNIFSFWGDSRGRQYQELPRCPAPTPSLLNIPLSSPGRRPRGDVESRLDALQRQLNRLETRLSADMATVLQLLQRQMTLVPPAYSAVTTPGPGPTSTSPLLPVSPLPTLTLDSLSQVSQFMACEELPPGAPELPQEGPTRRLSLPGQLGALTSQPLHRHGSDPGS

[8] = target: Potassium channel subfamily K member 9 (Homo sapiens) (UniProt Q9NPC2); assay: KCNK9 channel inhibition, selectivity assay for Kir2.1 inhibitor project, cell-based (AID 2329); settings: KCNK9-expressing cells, ion flux inhibition, at 10 µM; hits give high values
[9] = target: Inward rectifier potassium channel 2 (Mus musculus) (UniProt P35561); assay: mouse Kir2.1 channel blockers, Kir2.1 inhibitor project, cell-based, secondary, automated electrophysiology (AID 463252); settings: Kir2.1 cells, automated patch-clamp current inhibition, at 25 µM; hits give high values
[10] = parental HEK293 membrane potential modulation, confirmation, counter-screen for TRPC6 modulator project, cell-based (AID 488924;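 active = membrane potential signal moves up or down beyond 5 SD from buffer-only wells, on both duplicate plates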); settings: parental HEK293, membrane potential dye fluorescence; at 10 µM
[11] = modulation of acetylcholine-evoked membrane potential, parental HEK293, confirmation, counter-screen for TRPC6 modulator project, cell-based, second counter-screen, membrane potential dye (AID 488926;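 active = membrane potential signal drops by more than 5 SD from the mean control signal, in both duplicate plates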); settings: parental HEK293, membrane potential dye fluorescence; at 10 µM; after compound, maximal acetylcholine stimulation
[12] = test system: Transient receptor potential cation channel subfamily C member 4 (mouse); assay: TRPC4 modulation by TRPC6 hit compounds, confirmation, selectivity assay for TRPC6 modulator project, cell-based, HEK293 TRPC4/mu-opioid, membrane potential dye, mouse (AID 488927;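 active = membrane potential signal moved up or down beyond 5 SD of buffer control wells, in both duplicate plates, actives on both sides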;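 also: plate controls were assay buffer wells for no effect and DAMGO maximal-effect wells for full effect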); settings: membrane potential fluorescence, at 10 µM
[13] = test system: TRPC4 (transient receptor potential cation channel C4), mouse; assay: TRPC4 inhibition by TRPC6 hit compounds, confirmation, selectivity assay for TRPC6 modulator project, cell-based, second screen, HEK293 TRPC4/mu-opioid, membrane potential dye (AID 488928;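 active = drop in membrane potential signal beyond 5 SD of the control wells in both duplicate plates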;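 also: TRPC4 counter screen for TRPC6 hits run under conditions tuned for TRPC6 not TRPC4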); settings: membrane potential dye fluorescence, at 10 µM, stimulated with maximal-effect DAMGO; hits give high values
[14] = target: Short transient receptor potential channel 6 (Mus musculus) (UniProt Q61143); assay: mouse TRPC6 channel inhibitors, confirmation, HEK293 cells, membrane potential dye, duplicate (AID 488960;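 active = fluorescence ratio falls more than 5 SD below the full-stimulation control mean, in both duplicate runs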;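 also: integrated fluorescence ratio of peak minus minimum over baseline after agonist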); settings: ACh-evoked depolarization, at 10 µM; hits give high values
Sequence of Short transient receptor potential channel 6 (Mus musculus) (Q61143 whole entry, looked up): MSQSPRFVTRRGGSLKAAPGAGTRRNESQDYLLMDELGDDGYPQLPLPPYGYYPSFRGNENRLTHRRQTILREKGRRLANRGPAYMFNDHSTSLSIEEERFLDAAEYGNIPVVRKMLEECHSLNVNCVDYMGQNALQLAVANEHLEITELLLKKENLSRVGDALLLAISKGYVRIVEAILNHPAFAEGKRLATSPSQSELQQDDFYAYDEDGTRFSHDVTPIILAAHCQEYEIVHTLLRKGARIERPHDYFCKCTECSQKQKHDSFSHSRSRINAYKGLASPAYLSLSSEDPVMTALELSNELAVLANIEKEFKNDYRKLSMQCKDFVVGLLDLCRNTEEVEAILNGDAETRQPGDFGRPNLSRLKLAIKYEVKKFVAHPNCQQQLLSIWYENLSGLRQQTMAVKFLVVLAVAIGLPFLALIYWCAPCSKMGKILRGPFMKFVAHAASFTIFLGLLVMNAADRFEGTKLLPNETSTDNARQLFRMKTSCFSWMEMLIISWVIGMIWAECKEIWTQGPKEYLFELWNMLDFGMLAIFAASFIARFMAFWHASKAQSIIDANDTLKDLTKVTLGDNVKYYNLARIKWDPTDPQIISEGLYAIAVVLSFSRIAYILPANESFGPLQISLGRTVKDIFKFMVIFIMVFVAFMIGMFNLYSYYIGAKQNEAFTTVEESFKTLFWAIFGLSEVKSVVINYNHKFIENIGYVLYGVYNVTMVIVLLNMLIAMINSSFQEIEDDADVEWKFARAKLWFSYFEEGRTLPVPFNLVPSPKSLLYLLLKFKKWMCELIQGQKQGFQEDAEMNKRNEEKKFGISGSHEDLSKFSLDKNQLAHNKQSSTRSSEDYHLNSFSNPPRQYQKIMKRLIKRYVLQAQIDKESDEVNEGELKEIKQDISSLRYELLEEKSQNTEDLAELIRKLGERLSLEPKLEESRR

[15] = test system: TRPC4 beta (transient receptor potential cation channel C4), mouse; assay: activators of mouse TRPC4 channel, confirmation, cell-based, Fluo4 calcium, HEK293 TRPC4beta/mu-opioid, duplicates, 10 µM (AID 2426;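 active = fluorescence ratio normalized to control raised more than 50% in primary screen plus both repeat runs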;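 as to activation: percent rise of integrated ratio over buffer wells lacking compound which define 0%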); settings: Fluo4 calcium fluorescence, at 10 µM; hits give high values
[16] = test system: transient receptor potential cation channel C4 beta (TRPC4), mouse; assay: activators of mouse TRPC4 channel, confirmation, cell-based, second round, Fluo4, HEK293 TRPC4beta/mu-opioid, 1 µM (AID 2461;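 active = primary screen active and over 50% activation in each of two duplicate runs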); settings: Fluo4 calcium fluorescence, at 1 µM; hits give high values
[17] = test system: TRPC4 (transient receptor potential cation channel C4 beta), mouse; assay: positive allosteric modulators of mouse TRPC4, confirmation, cell-based, second round, Fluo-4, HEK293 TRPC4beta/mu-opioid, 1 µM (AID 2554;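 active = primary screen hit whose fluorescence ratio, in both repeats, exceeds the weak agonist control mean by 3 SD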); settings: DAMGO EC20, Fluo-4 calcium flux, at 1 µM; hits give high values
[18] = test system: TRPC4 beta (transient receptor potential cation channel C4), mouse; assay: positive allosteric modulators of mouse TRPC4, confirmation, cell-based, Fluo-4, HEK293 TRPC4beta/mu-opioid (AID 2555;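 active = primary screen hit whose calcium fluorescence ratio, in both repeats, exceeds the weak agonist control mean by 3 SD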); settings: DAMGO EC20, Fluo-4 calcium flux, at 10 µM; hits give high values
[19] = target: Potassium voltage-gated channel subfamily KQT member 2 (Rattus norvegicus) (UniProt O88943); assay: potentiators of retigabine-insensitive KCNQ2 W236L, mechanism study for KCNQ2 potentiator project, cell-based, rat KCNQ2 W236L, CHO, automated patch clamp (AID 2558;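 active = current increase at least 3 SD of the untreated controls above them in both duplicate recordings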); settings: at 25 µM; outcome: automated patch clamp current
[20] = target: Short transient receptor potential channel 4 (Mus musculus) (UniProt Q9QUQ5); assay: inhibitors of mouse TRPC4 channel, confirmation, cell-based, Fluo4, HEK293 TRPC4beta/mu-opioid (AID 2636;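 active = calcium signal cut by more than 3 SD below the full-agonist control yet still positive, in both repeats and the earlier primary screen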); settings: DAMGO, Fluo4 calcium flux, at 10 µM; hits give high values
Sequence of Short transient receptor potential channel 4 (Mus musculus) (Q9QUQ5 whole entry, looked up): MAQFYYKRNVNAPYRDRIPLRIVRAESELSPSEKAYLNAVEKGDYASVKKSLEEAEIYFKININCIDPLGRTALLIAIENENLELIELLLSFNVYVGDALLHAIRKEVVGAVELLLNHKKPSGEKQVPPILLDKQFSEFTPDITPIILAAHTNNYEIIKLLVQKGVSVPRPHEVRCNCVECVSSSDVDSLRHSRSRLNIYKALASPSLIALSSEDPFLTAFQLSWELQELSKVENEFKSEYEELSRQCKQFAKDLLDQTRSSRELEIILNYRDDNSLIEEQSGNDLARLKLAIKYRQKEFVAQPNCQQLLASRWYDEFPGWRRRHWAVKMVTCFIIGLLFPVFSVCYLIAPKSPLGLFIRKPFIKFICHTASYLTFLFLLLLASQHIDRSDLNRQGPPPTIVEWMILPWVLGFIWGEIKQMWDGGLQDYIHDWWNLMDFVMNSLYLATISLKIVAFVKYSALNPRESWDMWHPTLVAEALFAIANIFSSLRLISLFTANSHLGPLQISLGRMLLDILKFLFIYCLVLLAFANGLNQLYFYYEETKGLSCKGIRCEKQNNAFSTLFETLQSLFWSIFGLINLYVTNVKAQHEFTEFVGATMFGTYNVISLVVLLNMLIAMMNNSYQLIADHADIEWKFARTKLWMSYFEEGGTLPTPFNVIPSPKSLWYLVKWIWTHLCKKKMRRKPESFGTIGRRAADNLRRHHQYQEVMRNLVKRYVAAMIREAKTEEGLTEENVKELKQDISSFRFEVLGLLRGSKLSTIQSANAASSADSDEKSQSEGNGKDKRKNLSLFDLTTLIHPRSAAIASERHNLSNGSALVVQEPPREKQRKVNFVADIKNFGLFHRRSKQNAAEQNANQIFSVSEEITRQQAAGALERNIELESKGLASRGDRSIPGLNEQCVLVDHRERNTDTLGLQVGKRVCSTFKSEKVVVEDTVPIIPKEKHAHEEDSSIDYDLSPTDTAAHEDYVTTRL

[21] = target: Short transient receptor potential channel 4 (Mus musculus) (UniProt Q9QUQ5); assay: inhibitors of mouse TRPC4 channel, confirmation, cell-based, second round, Fluo4, HEK293 TRPC4beta/mu-opioid, 1 µM (AID 2637;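 active = calcium signal ratio cut to more than 3 SD under the fully stimulated control mean yet still positive, in both repeats and the primary screen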;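 as to inhibition: percent of integrated ratio relative to wells lacking test compound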); settings: Fluo4 calcium flux, DAMGO, at 1 µM; hits give high values
[22] = target: Short transient receptor potential channel 4 (Mus musculus) (UniProt Q9QUQ5); assay: mouse TRPC4 channel activators, dose response, cell-based, HEK293 TRPC4/mu-opioid, Fluo-4 calcium (AID 434937;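 active = primary screen activator hit with a dose response curve and TRPC4 channel activation at any tested dose; inactive = no activation, no dose response, or not a primary hit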)
[23] = target: Short transient receptor potential channel 4 (Mus musculus) (UniProt Q9QUQ5); assay: TRPC4 positive allosteric modulators, dose response, cell-based, HEK293 TRPC4/mu-opioid, Fluo-4 calcium, EC20 DAMGO (AID 434941;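 active = earlier screen potentiator hit that boosts the TRPC4 ion channel at some dose, with a dose response; inactive = no potentiation, no dose response, or not a prior hit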;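 also: calcium entry triggered by an EC20 dose of DAMGO at the co-expressed mu-opioid receptor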)
[24] = target: Short transient receptor potential channel 6 (Mus musculus) (UniProt Q61143); assay: inhibition of mouse TRPC6 channel, confirmation, selectivity assay for TRPC4 inhibitor project, cell-based, HEK293, membrane potential dye, duplicate (AID 434948;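 active = active in primary screen and both duplicates, each dropping signal beyond three positive-control SD with fluorescence still positive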); settings: HEK293 TRPC6, membrane potential dye fluorescence, at 10 µM, stimulated with maximal-effect acetylcholine; hits give high values
[25] = target: Short transient receptor potential channel 6 (Mus musculus) (UniProt Q61143); assay: activation of mouse TRPC6 channel, confirmation, selectivity assay for TRPC4 activator project, cell-based, HEK293, membrane potential dye, duplicate (AID 434950;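 active = membrane potential signal rise above negative control mean plus 3 SD in both duplicates, also active in the earlier TRPC4 screen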); settings: HEK293 TRPC6, membrane potential fluorescence, at 10 µM; hits give high values
[26] = target: Short transient receptor potential channel 6 (Mus musculus) (UniProt Q61143); assay: TRPC6 potentiation by TRPC4 potentiator hits, confirmation, selectivity assay for TRPC4 potentiator project, HEK293 cells, membrane potential dye, duplicate (AID 434952;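 active = compound raising the membrane signal above positive-control mean plus 3 SD in both repeats, and a primary screen hit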); settings: HEK293 TRPC6, membrane potential dye fluorescence, at 10 µM, maximal acetylcholine added after compound; hits give high values
[27] = target: Short transient receptor potential channel 4 (Mus musculus) (UniProt Q9QUQ5); assay: calcium flux activators in TRPC4/5HT1a cells, counter-screen for TRPC4 activator project, cell-based, second counter screen, HEK293 TRPC4/5HT1a, Fluo-4 (AID 434977;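 active = calcium signal rise above buffer-control mean plus 5 SD in both duplicates, and also a hit in the primary screen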;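 as to activation: plate controls were assay buffer for no effect and maximal serotonin response for full effect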); settings: Fluo-4 calcium flux, at 10 µM; hits give high values
[28] = calcium flux inhibitors in TRPC4/5HT1a cells, confirmation, counter-screen for TRPC4 inhibitor project, cell-based, second counter screen, HEK293 TRPC4/5HT1a, Fluo-4 (AID 434978;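 active = primary screen active whose calcium signal fell more than 3 SD beyond the full-serotonin control mean in both duplicate plates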;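 as to outcome: serotonin given first at submaximal then at maximal dose after compound preincubation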); settings: Fluo-4 calcium flux, at 10 µM, serotonin added to trigger calcium flux; hits give high values
[29] = test system: TRPC4 (mouse), co-expressed with 5HT1a in HEK293; assay: calcium flux potentiators in TRPC4/5HT1a cells, confirmation, counter-screen for TRPC4 potentiator project, cell-based, second counter screen, HEK293 TRPC4/5HT1a, Fluo-4 (AID 434979;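 active = signal rise over 3 SD above mean of control wells given weak agonist, in both repeats and first screen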); settings: Fluo-4 calcium flux, at 10 µM, serotonin added at its EC20 dose; hits give high values
[30] = calcium flux activation in mu-opioid HEK293 cells, confirmation, counter-screen for TRPC4 activator project, cell-based, HEK293 mu-opioid receptor line (AID 449723;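 active = hit in primary screen, with calcium signal over 5 SD above buffer well mean in both duplicates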;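 also: counter screen cells carry the mu-opioid receptor alone and lack TRPC4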); settings: Fluo-4 calcium fluorescence, at 10 µM; hits give high values
[31] = calcium flux enhancement in mu-opioid HEK293 cells, confirmation, counter-screen for TRPC4 allosteric potentiator project, cell-based, HEK293 mu-opioid receptor line (AID 449724;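 active = calcium signal rise more than 3 SD above the low-dose agonist control mean, in both duplicate plates and the primary screen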); settings: Fluo-4 calcium flux, at 10 µM, compound added before EC20 DAMGO stimulus; hits give high values
[32] = target: Short transient receptor potential channel 4 (Mus musculus) (UniProt Q9QUQ5); assay: mouse TRPC4 channel inhibitors, dose response, cell-based, HEK293 TRPC4/mu-opioid, Fluo-4 calcium (AID 434942;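 active = primary screen inhibitor hit that blocks the TRPC4 channel at some tested dose, yielding a dose curve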)
[33] = target: Potassium voltage-gated channel subfamily E member 1 (Homo sapiens) + Potassium voltage-gated channel subfamily KQT member 1 (Homo sapiens) (UniProt P15382+P51787); assay: KCNQ1/KCNE1 complex potentiators, confirmation, selectivity assay for KCNQ1 potentiator project, thallium flux, CHO-K1 KCNQ1/E1 cells (AID 493186;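 active = mean duplicate activation above the buffer control mean plus 5 SD of those controls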); settings: FluxOR thallium flux, at 10 µM
Sequence of Potassium voltage-gated channel subfamily E member 1 (Homo sapiens) + Potassium voltage-gated channel subfamily KQT member 1 (Homo sapiens) (P51787 whole entry, looked up): as the sequence (P51787 whole entry, looked up) above

[34] = target: Potassium voltage-gated channel subfamily KQT member 1 (Homo sapiens) (UniProt P51787); assay: KCNQ1 channel inhibitors, confirmation, orthogonal assay, cell-based, automated electrophysiology (AID 624120;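 active = KCNQ1 current drop exceeding 3 SD of negative control wells, seen in both duplicate runs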); settings: KCNQ1-CHO cells, automated patch clamp current; at 10 µM

CC1=NN(C(=O)c2ccc(Br)cc2)C(O)(c2ccccc2)C1 (stereo not drawn)
active: FluxOR signal as % of negative control (100 = no effect) [2] 73.5%
inactive: outcome [1] | activity increase over 3SD of controls [3] -19% | activation over 3SD threshold [4] -5.7% | potentiation, less the hit threshold [5] -11.5% | activity over 3SD threshold [6] -31.6%

Cc1nnc(SCc2ccc(C(=O)c3ccc(Cl)cc3)o2)n1-c1ccccc1
active: Tl flux remaining, % of negative control (hits give low values) [1] 66% | inhibition [9] 19% | membrane potential signal change [10] 116% | percent change from control (negative = decrease, positive = increase) [12] 23.5% | inhibition [14] 62%
inactive: outcome [2] | outcome [7] | outcome [8] | outcome [11] | outcome [13]

CN(c1ccccc1)S(=O)(=O)c1ccc(Cl)c(C(=O)OCC(=O)NCc2ccco2)c1
inactive: outcome [1] | outcome [2] | activity increase over 3SD of controls [3] -5.5% | activation over 3SD threshold [4] -28.3% | potentiation, less the hit threshold [5] -1.3% | activity over 3SD threshold [6] -38.2%

COc1ccc(C(O)(C2CCCCC2)C(CN2CCCC2)c2ccccc2)cc1 (stereo not drawn)
active: Tl flux remaining, % of negative control (hits give low values) [1] 49%
inactive: outcome [2] | outcome [7] | outcome [8] | outcome [9]

Cc1ccc(C(=O)Nc2nnc(C3=COCCO3)o2)cc1C
inactive: outcome [1] | outcome [2] | activation over 3SD threshold [4] -7.9% | activity over 3SD threshold [6] -30.3% | outcome [15] | outcome [16] | outcome [17] | outcome [18] | outcome [19] | outcome [22] | outcome [23] | outcome [24] | outcome [25] | outcome [26] | outcome [27] | outcome [29] | outcome [30] | outcome [31]
active: activity increase over 3SD of controls [3] 50.1% | potentiation, less the hit threshold [5] 4.5% | inhibition [20] 66% | inhibition [21] 44% | inhibition [28] 42.2%

CN1CCN(CCCCOc2ccccc2-c2ccccc2)CC1
inactive: outcome [2] | outcome [7] | outcome [8]
active: Tl flux remaining, % of negative control (hits give low values) [1] 48.5% | inhibition [9] 27.4%

COc1cc(/C=N/O)cc(Br)c1OS(=O)(=O)c1ccc(C)cc1
active: Tl flux remaining, % of negative control (hits give low values) [1] 57.5%
inactive: outcome [2]

Cc1cc(C)nc(SCc2nnc(SCC(=O)OC3CCCCC3)o2)n1
active: Tl flux remaining, % of negative control (hits give low values) [1] 28% | inhibition [9] 82.2%
inactive: outcome [2] | outcome [7] | outcome [8]

CC1CN(C(=O)CCC(=O)NCCCN2CCC(Cc3ccccc3)CC2)c2cc(Cl)ccc2O1 (stereo not drawn)
inactive: outcome [2]
active: Tl flux remaining, % of negative control (hits give low values) [1] 35.5%

CCc1ccc(-c2nn(-c3ccccc3)cc2CSC(=N)N)cc1
inactive: outcome [16] | outcome [17] | outcome [18] | outcome [20] | outcome [21] | outcome [22] | outcome [23] | outcome [32] | outcome [24] | outcome [25] | outcome [26] | outcome [28] | outcome [29] | outcome [31]
active: activation [15] 125% | activation [27] 43.7% | activation [30] 24.4%

Cc1[nH][nH]c(=O)c1C(c1ccc(-c2ccc(Cl)cc2)o1)c1c(C)[nH][nH]c1=O
inactive: outcome [33]

S=C(NCc1ccc(Cl)cc1)NC12CC3CC(CC(C3)C1)C2
active: outcome [34]
